Results filed as inconclusive are left out. Unless noted, the call rests on the fitted dose curve; in most records, active means well fitted curve in either direction with a large enough effect (not every such curve was filed as active); inconclusive means small, poorly fitted or top-dose-only effect, or another doubt; inactive means flat fitted curve, though single readings scatter.
Tests used:
[1] = AP1 Signaling Pathway (AID 357); conditions: ME-180 AP-1-bla reporter, EGF-induced, beta-lactamase ratio, 5 h; at 17.2 µM (top of the series) unless noted;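 further: ME-180 reporter cells stimulated with EGF at its EC50 level; on the % scale 0 is the no-effect control and ±100 the full control effect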
Procedure, shortened: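 Cells are seeded overnight, exposed to compound titrations and an EC50 level of EGF for 5 hours at 37 °C, then loaded with CCF4 dye for 2.5 hours. Beta-lactamase activity under the AP-1 element is read as a blue/green ratio.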

[2] = NFAT Signaling Pathway (AID 444); conditions: Jurkat NFAT-bla M1, carbachol, beta-lactamase ratio, 5 h; at 17.2 µM (top of the series) unless noted;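 further: carbachol stimulus at about its EC50 of 1 µM final; on the % scale 0 is the no-effect control and ±100 the full control effect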
Procedure, shortened: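 Jurkat cells with NFAT-driven β-lactamase reporter and co-expressed M1 receptor, stimulated with carbachol (final 1 uM, ~EC50), compound titration, 5 h at 37 °C. CCF4 loaded 1 h at RT; 460/530 nm ratio gave %activity and AC50.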

[3] = Stat Signaling Pathway (AID 446); conditions: ME-180 SIE beta-lactamase reporter, IL-6 stimulated, 5 h; at 17.2 µM (top of the series) unless noted;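 further: ME-180 cervical cancer cells given 40 pM IL-6 alongside compound; SIE-controlled beta-lactamase reporter measured as 460/530 nm FRET emission ratio; on the % scale 0 is the no-effect control and ±100 the full control effect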
Procedure, shortened: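 Screening format detects activators and inhibitors alike: ME-180 SIE-bla cells stimulated at 40 pM IL-6 for 5 hrs with compound, then dual-emission beta-lactamase read at 405 nm excitation.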

[4] = target: Glucocorticoid receptor (Homo sapiens) (UniProt P04150); test: GR-GFP Redistribution (AID 450;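 active means compounds whose dose series gives a full or clear partial fitted curve of increased nuclear translocation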; further: potency means the concentration at half of the fitted maximal effect); conditions: U2OS GR-GFP nuclear translocation, laser cytometry, 2 h; series mostly up to 20.6 µM
Glucocorticoid receptor (Homo sapiens), sequence (P04150 whole entry, looked up): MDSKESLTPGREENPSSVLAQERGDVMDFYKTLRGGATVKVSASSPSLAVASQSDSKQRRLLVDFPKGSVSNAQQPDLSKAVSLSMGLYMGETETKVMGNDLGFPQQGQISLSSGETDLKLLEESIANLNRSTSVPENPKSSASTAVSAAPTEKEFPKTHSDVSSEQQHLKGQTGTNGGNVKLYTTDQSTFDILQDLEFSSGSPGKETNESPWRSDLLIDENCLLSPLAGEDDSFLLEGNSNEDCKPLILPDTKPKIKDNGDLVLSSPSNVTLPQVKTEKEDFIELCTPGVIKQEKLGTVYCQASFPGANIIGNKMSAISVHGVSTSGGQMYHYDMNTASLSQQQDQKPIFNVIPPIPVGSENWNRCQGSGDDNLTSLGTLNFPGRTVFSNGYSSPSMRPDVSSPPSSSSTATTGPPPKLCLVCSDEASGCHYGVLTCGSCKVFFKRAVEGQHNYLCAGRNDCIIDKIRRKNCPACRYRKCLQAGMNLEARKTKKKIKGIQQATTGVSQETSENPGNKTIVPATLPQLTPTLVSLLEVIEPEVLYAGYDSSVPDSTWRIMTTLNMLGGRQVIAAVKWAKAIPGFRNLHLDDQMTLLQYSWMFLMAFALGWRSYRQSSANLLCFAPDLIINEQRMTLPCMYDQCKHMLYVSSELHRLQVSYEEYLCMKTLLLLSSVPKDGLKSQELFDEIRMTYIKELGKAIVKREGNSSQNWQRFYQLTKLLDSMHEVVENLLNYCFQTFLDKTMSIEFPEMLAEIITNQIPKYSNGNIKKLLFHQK

Clc1nc(-c2n[nH]nc2Cl)n[nH]1
inactive: activity change, negative = inhibition [1] 14.2% | activity change, negative = inhibition [2] -2.11% | activity, negative = inhibition [3] 5.38% | Potency [4] > 20.6 µM

c1ccc(-n2ncc3c(N4CCCC4)ncnc32)cc1
inactive: activity change, negative = inhibition [1] -17.5% | activity change, negative = inhibition [2] 14.9% | activity, negative = inhibition [3] -6.73% | Potency [4] > 20.6 µM

CCCCc1cc(=O)oc2c(CN3CCCC3)c(O)ccc12
inactive: activity change, negative = inhibition [1] 9.79% | activity change, negative = inhibition [2] 2.24% | activity, negative = inhibition [3] 3.31% | Potency [4] > 20.6 µM

COc1ccccc1-n1c(=O)c2c3c(sc2n2c(SC)nnc12)CCC3
inactive: activity change, negative = inhibition [1] 6.29% | activity change, negative = inhibition [2] -21.2% | activity, negative = inhibition [3] 14.3% | Potency [4] > 20.6 µM

Cc1ccc(-n2ncc3c(NCCCOC(C)C)ncnc32)c(C)c1
inactive: activity change, negative = inhibition [1] -18.8% | activity change, negative = inhibition [2] 25.7% | activity, negative = inhibition [3] -8.86% | Potency [4] > 20.6 µM

CCCc1cc(=O)oc2c(CN3CCCC3)c(O)ccc12
inactive: activity change, negative = inhibition [1] -13.6% | activity change, negative = inhibition [2] 8.87% | activity, negative = inhibition [3] 2.68% | Potency [4] > 20.6 µM

CC1(C)Cc2c(C#N)c(SCc3nc4ccccc4[nH]3)nc(N3CCOCC3)c2CO1
inactive: activity change, negative = inhibition [1] -22.7% | activity change, negative = inhibition [2] 8.62% | activity, negative = inhibition [3] -16.1% | Potency [4] > 20.6 µM

COc1ccc(OC)c(C2/C(=C(/O)c3ccc(C)cc3)C(=O)C(=O)N2Cc2ccco2)c1 (centres undefined)
inactive: activity change, negative = inhibition [1] -0.882% | activity change, negative = inhibition [2] -17.7% | activity, negative = inhibition [3] -18.2% | Potency [4] > 20.6 µM

N#Cc1nc(-c2ccc(F)cc2)oc1N1CCCC1
inactive: activity change, negative = inhibition [1] 0.0908% | activity change, negative = inhibition [2] -1.86% | activity, negative = inhibition [3] -3.18% | Potency [4] > 20.6 µM

CCCCOc1ccc(C2CC(=O)N(C)C2=O)cc1 (centres undefined)
inactive: activity change, negative = inhibition [1] -14.6% | activity change, negative = inhibition [2] -3.42% | activity, negative = inhibition [3] 4.12% | Potency [4] > 20.6 µM

C=CCOc1nc2c(c(=O)n(C)c(=O)n2C)n1Cc1ccccc1Cl
inactive: activity change, negative = inhibition [1] -0.647% | activity change, negative = inhibition [2] -10.1% | activity, negative = inhibition [3] -0.000949% | Potency [4] > 20.6 µM

COCCNc1ncnc2c1cnn2-c1ccc(Cl)cc1
inactive: activity change, negative = inhibition [1] -9.71% | activity change, negative = inhibition [2] -10.4% | activity, negative = inhibition [3] 2.93% | Potency [4] > 20.6 µM

COC(=O)c1[nH]c2ccc(Cl)cc2c1NC(=O)C1CC1
inactive: activity change, negative = inhibition [1] -4.32% | activity change, negative = inhibition [2] -26.4% | activity, negative = inhibition [3] 1.62% | Potency [4] > 20.6 µM

S=c1[nH]nc(-c2ccccc2)n1Cc1ccccc1
inactive: activity change, negative = inhibition [1] -4.69% | activity change, negative = inhibition [2] -11.2% | activity, negative = inhibition [3] 6.25% | Potency [4] > 20.6 µM

Nc1nc(NC(=O)Cc2ccccc2)nn1-c1ccccc1
inactive: activity change, negative = inhibition [1] 5.76% | activity change, negative = inhibition [2] 9.17% | activity, negative = inhibition [3] 4.24% | Potency [4] > 20.6 µM

c1coc(-c2nc3nc4ccccc4nc3n2-c2ccc3c(c2)OCCO3)c1
inactive: activity change, negative = inhibition [1] -28.6% | activity change, negative = inhibition [2] 21.1% | activity, negative = inhibition [3] -8.28% | Potency [4] > 20.6 µM

Cc1ccc(N(CC(=O)O)C2SC(=O)NC2=O)cc1 (centres undefined)
inactive: activity change, negative = inhibition [1] 12.3% | activity change, negative = inhibition [2] 0.868% | activity, negative = inhibition [3] 6.57% | Potency [4] > 20.6 µM

CC(C)C1Cc2c(sc3c2c(=O)n(-c2ccccc2)c2nncn32)CO1 (centres undefined)
inactive: activity change, negative = inhibition [1] -6.58% | activity change, negative = inhibition [2] -10.2% | activity, negative = inhibition [3] 5.31% | Potency [4] > 20.6 µM

CC(O)CNc1nc2c(c(=O)n(C)c(=O)n2C)n1CCc1ccccc1 (centres undefined)
inactive: activity change, negative = inhibition [1] -2.48% | activity change, negative = inhibition [2] -12.9% | activity, negative = inhibition [3] -8.4% | Potency [4] > 20.6 µM

Cn1c(N2CCN(c3ccccn3)CC2)nc2c1c(=O)n(Cc1ccccc1Cl)c(=O)n2C
inactive: activity change, negative = inhibition [1] 4.27% | activity change, negative = inhibition [2] 8.29% | activity, negative = inhibition [3] -8.44% | Potency [4] > 20.6 µM

COC(=O)c1ccc(C2/C(=C(\O)c3ccc4c(c3)OCCO4)C(=O)C(=O)N2CCCN(C)C)cc1 (centres undefined)
inactive: activity change, negative = inhibition [1] 10.1% | activity change, negative = inhibition [2] 5.87% | activity, negative = inhibition [3] -5.8% | Potency [4] > 20.6 µM

COc1ccccc1N(O)C1CC(=O)N(c2ccc(Br)cc2)C1=O (centres undefined)
inactive: activity change, negative = inhibition [1] -7.13% | activity change, negative = inhibition [2] -6.72% | activity, negative = inhibition [3] -0.749% | Potency [4] > 20.6 µM

COc1ccc(OC)c(NC(=O)CSc2nnc(-c3ccco3)n2-c2ccc(C(=O)O)cc2)c1
inactive: activity change, negative = inhibition [1] -4.17% | activity change, negative = inhibition [2] 15.9% | activity, negative = inhibition [3] -4.38% | Potency [4] > 20.6 µM

CCSc1nnc(N(CCC#N)CCC#N)s1
inactive: activity change, negative = inhibition [1] 8.14% | activity change, negative = inhibition [2] -7.48% | activity, negative = inhibition [3] -1.67% | Potency [4] > 20.6 µM

CC1(C)Cc2c(sc3nc(SCC(=O)NCc4ccco4)n(-c4ccccc4)c(=O)c23)CS1
inactive: activity change, negative = inhibition [1] -19.4% | activity change, negative = inhibition [2] -13.9% | activity, negative = inhibition [3] -26.5% | Potency [4] > 20.6 µM

COc1ccc(NC2CC(=O)N(C)C2=O)cc1 (centres undefined)
inactive: activity change, negative = inhibition [1] 9.53% | activity change, negative = inhibition [2] -9.34% | activity, negative = inhibition [3] 11.9% | Potency [4] > 20.6 µM

COc1ccc2[nH]c(C)c(C(=O)CN3CC(C)OC(C)C3)c2c1 (centres undefined)
inactive: activity change, negative = inhibition [1] 0.748% | activity change, negative = inhibition [2] -1.69% | activity, negative = inhibition [3] 2.01% | Potency [4] > 20.6 µM

Cn1c(=O)n(CCC(=O)O)c2ccccc21
inactive: activity change, negative = inhibition [1] 11.6% | activity change, negative = inhibition [2] 2% | activity, negative = inhibition [3] 2.26% | Potency [4] > 20.6 µM

COC(=O)c1ccccc1OCc1cccc(C)n1
inactive: activity change, negative = inhibition [1] -1.62% | activity change, negative = inhibition [2] -4.22% | activity, negative = inhibition [3] -5.73% | Potency [4] > 20.6 µM

COc1ccc(C(=O)C2CCCCC2=O)cc1 (centres undefined)
inactive: activity change, negative = inhibition [1] 2.34% | activity change, negative = inhibition [2] -0.888% | activity, negative = inhibition [3] 8.28% | Potency [4] > 20.6 µM

Cc1ccc(C(=O)NCC(C)(C)O)cc1
inactive: activity change, negative = inhibition [1] 9.77% | activity change, negative = inhibition [2] -4.7% | activity, negative = inhibition [3] 12.1% | Potency [4] > 20.6 µM

Cc1ccc(/C=N/n2nnnc2N)o1
inactive: activity change, negative = inhibition [1] 2.97% | activity change, negative = inhibition [2] -0.388% | activity, negative = inhibition [3] -5.51% | Potency [4] > 20.6 µM

COCCOC(=O)c1c(C)nc(SCC(=O)Nc2ccc(OC)cc2)c(C#N)c1-c1ccco1
inactive: activity change, negative = inhibition [1] -13.3% | activity change, negative = inhibition [2] -14.8% | activity, negative = inhibition [3] -16.8% | Potency [4] > 20.6 µM

CCOC(=O)c1cc(CC)sc1NC(=O)C1CC1
inactive: activity change, negative = inhibition [1] -23.9% | activity change, negative = inhibition [2] 12.8% | activity, negative = inhibition [3] -13.8% | Potency [4] > 20.6 µM

Cn1c(=O)n(Cc2ccccc2)c(=O)c2c1nc(NCC1CCCO1)n2Cc1ccccc1 (centres undefined)
inactive: activity change, negative = inhibition [1] -28.9% | activity change, negative = inhibition [2] -16.1% | activity, negative = inhibition [3] -15.3% | Potency [4] > 20.6 µM

COC(=O)C(NC(=O)c1ccco1)(Nc1nc(C)cs1)C(F)(F)F (centres undefined)
inactive: activity change, negative = inhibition [1] -3.01% | activity change, negative = inhibition [2] 4.32% | activity, negative = inhibition [3] -2.51% | Potency [4] > 20.6 µM

From PubChem BioAssay (NCATS)
